Consider 17 molecules from PubChem BioAssay (EPA / NIEHS).

As a reminder, the AC50 is the midpoint of the concentration-response curve, whichever way the signal moves.

Each structure is given as a SMILES string. “And” between values parts separate entries of the source, which are not always exact repeats. Equal values may be shown once. Results filed as inconclusive are left out. The source made the active and inactive calls. How the source made its calls, unless noted: active means hit-call score of the fitted dose curve at least 0.9, where 1 is the maximum; inconclusive means response in the unintended direction; inactive means score below 0.9. *1 amine or outer side, *2 acyl side, *3 side chain or, on linkers, in order; H or OH if unused. Where a SMILES comes first, the peptide text is derived from it. Bridges are numbered along the chain shown (N, C = ends). Roman numbers before positions name the chains, in order. [ ]: non-standard residue; d: D form. Actinocin(9to1) = Cc1c2oc3c(C)ccc(C(=O)[*:1])c3nc-2c(C(=O)[*:2])c(N)c1=O; NMeV = CN[C@H](C(=O)O)C(C)C; Sar = CNCC(=O)O

Cellular tumor antigen p53 (Homo sapiens), sequence (P04637 whole entry, looked up): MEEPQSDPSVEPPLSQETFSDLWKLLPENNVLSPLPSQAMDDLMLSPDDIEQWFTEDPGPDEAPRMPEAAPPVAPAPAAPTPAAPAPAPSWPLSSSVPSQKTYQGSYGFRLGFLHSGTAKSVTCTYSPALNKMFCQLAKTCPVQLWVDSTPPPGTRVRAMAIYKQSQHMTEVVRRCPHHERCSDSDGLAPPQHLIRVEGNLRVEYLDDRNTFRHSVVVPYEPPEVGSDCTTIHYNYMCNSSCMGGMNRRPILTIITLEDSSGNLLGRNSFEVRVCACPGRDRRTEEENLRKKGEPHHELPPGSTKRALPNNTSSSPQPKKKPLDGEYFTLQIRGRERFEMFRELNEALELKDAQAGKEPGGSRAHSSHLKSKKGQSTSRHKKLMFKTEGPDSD

In the first assay the target is Cellular tumor antigen p53 (Homo sapiens) (UniProt P04637). The experiment in a line: TOX21_p53_BLA_p4_ratio: Tox21 HCT-116 p53 Agonism Beta-lactamase Assay, Ratio, Phase 4 (AID 2283601). The essentials:
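HCT116 cells carrying an inducible beta-lactamase reporter were plated at 4000 cells/well, rested 5 h, then exposed to compounds in DMSO (217-fold dilution) for 16 h at 37C. CCF4-AM substrate was loaded 2 h at room temperature; 460/530 nm emission ratio scored gain-of-signal versus DMSO.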
Consider `[Cl-].[Cl-].[NH2-].[NH2-].[Pt+4]`, for which the result was inactive.
On the same count and under the same terms, the same measure for `CC(=O)O[Si](C)(OC(C)=O)OC(C)=O`: “inactive”; for `O=C(O)CCCc1ccccc1`: “inactive”; for `CC(CO)Oc1ccccc1` (stereo not drawn): “inactive”.
Turning to `Nc1ncnc2c1ncn2[C@@H]1O[C@H](COP(=O)(O)OP(=O)(O)OP(=O)(O)O)[C@@H](O)[C@H]1O`, the result was inactive.
Turning to `CCCCCCCCCCCl`, the outcome was inactive.
Turning to `CCOC(=O)COc1ccc(C)cc1`, the outcome was inactive.
For `CCO[Si](CC(C)C)(OCC)OCC`, the result was inactive.
Still for that read-out and setting: under `COc1ccccc1C=CC=O` stands “inactive”.
On the same count and under the same terms, the same measure for `CCCCCCCCS`: “inactive”.
Turning to `Cc1c2oc3c(C)ccc(C(=O)N[C@@H]4C(=O)N[C@H](C(C)C)C(=O)N5CCC[C@H]5C(=O)N(C)CC(=O)N(C)[C@@H](C(C)C)C(=O)O[C@@H]4C)c3nc-2c(C(=O)N[C@@H]2C(=O)N[C@H](C(C)C)C(=O)N3CCC[C@H]3C(=O)N(C)CC(=O)N(C)[C@@H](C(C)C)C(=O)O[C@@H]2C)c(N)c1=O` (I: T[dV]P[Sar][NMeV] / II: T[dV]P[Sar][NMeV]; ester I:1-I:C, II:1-II:C; linker I:N-II:N via Actinocin(9to1)), the concentration at half-maximal activity (AC50) is 0.262 nM (active) and 3.61 nM (active).
Turning to `Nc1c2c(nc3ccccc13)CCCC2`, the outcome was inactive.
Turning to `CN1C(=O)CN2CCc3ccccc3C2c2cc(Cl)ccc21` (stereo not drawn), the AC50 was 33.8 µM (active).

Tested on in the next assay: not listed separately
The experiment in a line: CCTE_Harrill_HTTr_Viability_MCF7: CCTE's 6-hour Cell Viability Assessment for the High-Throughput Transcriptomics (HTTr) Platform, in MCF-7 cells cultured in DMEM + 10% fetal bovine serum, Harrill Lab (AID 2284010; active means hit-call score of the fitted dose curve at least 0.9, where 1 is the maximum; inactive means score below 0.9). The essentials:
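PI exclusion, high-content imaging; 8-pt dilution series, 6 h exposure; bidirectional fit vs DMSO (neg. ctrl/baseline); gain of signal = loss of membrane integrity.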
Turning to `C[C@@H]1C[C@H]2[C@@H]3CCC4=CC(=O)C=C[C@]4(C)[C@@]3(F)[C@@H](O)C[C@]2(C)[C@@]1(O)C(=O)CO`, the result was inactive.
Consider `O=C(O)c1cc(=O)c2c(OCC(O)COc3cccc4oc(C(=O)O)cc(=O)c34)cccc2o1`, for which the outcome was inactive.
With `CC(C)(C)NC[C@H](O)COc1nsnc1N1CCOCC1`, the outcome was inactive.
On the same count and under the same terms, under `c1ccc([C@H]2CN3CCSC3=N2)cc1` stands “inactive”; under `Nc1c2c(nc3ccccc13)CCCC2`, “inactive”.

Tested on in a further assay: not listed separately
The experiment in a line: CCTE_Harrill_HTTr_Apoptosis_MCF7: CCTE's 6-hour Apoptosis Assessment for the High-Throughput Transcriptomics (HTTr) Platform, in MCF-7 cells cultured in DMEM + 10% fetal bovine serum, Harrill Lab (AID 2284011; active means hit-call score of the fitted dose curve at least 0.9, where 1 is the maximum; inactive means score below 0.9). Summed up: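 Cells are dosed with test chemicals at eight concentrations and imaged 6 hours later for caspase-3/7 activity using a green fluorogenic detection reagent. Activity is fitted in both directions against DMSO controls.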
Take `C[C@@H]1C[C@H]2[C@@H]3CCC4=CC(=O)C=C[C@]4(C)[C@@]3(F)[C@@H](O)C[C@]2(C)[C@@]1(O)C(=O)CO`: the outcome was inactive.
On the same count and under the same terms, the same measure for `O=C(O)c1cc(=O)c2c(OCC(O)COc3cccc4oc(C(=O)O)cc(=O)c34)cccc2o1`: “inactive”.
On the same count and under the same terms, the same measure for `CC(C)(C)NC[C@H](O)COc1nsnc1N1CCOCC1`: “inactive”; for `c1ccc([C@H]2CN3CCSC3=N2)cc1`: “inactive”.
On the same count and under the same terms, under `Nc1c2c(nc3ccccc13)CCCC2` stands “inactive”.
